According to PubChem BioAssay (EPA / NIEHS):
The source made the active and inactive calls. The calls were made as follows: active = hit-call score of the fitted dose curve at least 0.9, where 1 is the maximum; inactive = score below 0.9.

What was measured:
Details in all cases: mRNA level, 48 h; actives raise or lower the signal
[1] = read-out: Peroxisomal acyl-coenzyme A oxidase 1 (ACOX1) gene, ACOX1 (gene 51); assay: LTEA_HepaRG_ACOX1: Life Technologies and Expression Analysis (LTEA) Assay for Peroxisomal acyl-coenzyme A oxidase 1 (ACOX1) gene using HepaRG (AID 2283467)
Procedure, shortened: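 HepaRG, 48 h chemical exposure, 8-pt half-log series from 100 uM top, 0.5% DMSO vehicle, duplicates. Readout: ACOX1 mRNA by Fluidigm qRT-PCR, housekeeping-normalized; bidirectional fit vs DMSO baseline.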

[2] = read-out: Bcl-2 (BAD) gene, BAD (gene 572); assay: LTEA_HepaRG_BAD: Life Technologies and Expression Analysis (LTEA) Assay for Bcl-2 (BAD) gene using HepaRG (AID 2283469)
Procedure, shortened: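 HepaRG, 48 h exposure, 8-pt half-log curve from 100 uM in 0.5% DMSO, duplicates. Readout: TaqMan qRT-PCR for BAD mRNA, housekeeping-normalised (ACTB/GAPDH/POLR2A); gain or loss fitted against DMSO baseline.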

[3] = read-out: Bcl-2 (BAX) gene, BAX (gene 581); assay: LTEA_HepaRG_BAX: Life Technologies and Expression Analysis (LTEA) Assay for Bcl-2 (BAX) gene using HepaRG (AID 2283470)
Procedure, shortened: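 Cells were thawed, plated for 48 h, moved to serum-free induction medium and dosed for 48 h (highest concentration 100 uM, half-log steps, 0.5% DMSO). Total RNA was then analysed for BAX expression by qRT-PCR.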

[4] = read-out: adenosine kinase (ADK) gene, ADK (gene 132); assay: LTEA_HepaRG_ADK: Life Technologies and Expression Analysis (LTEA) Assay for adenosine kinase (ADK) gene using HepaRG (AID 2283471)
Procedure, shortened: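 Read-out is ADK transcript level measured by qRT-PCR and normalised to three housekeeping genes. Cells are human HepaRG, dosed for 48 h at up to 100 uM in 0.5% DMSO. Gain or loss of signal is fitted against DMSO controls.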

[5] = read-out: Alpha-fetoprotein (AFP) gene, AFP (gene 174); assay: LTEA_HepaRG_AFP: Life Technologies and Expression Analysis (LTEA) Assay for Alpha-fetoprotein (AFP) gene using HepaRG (AID 2283472)
Procedure, shortened: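 Chemicals were tested on differentiated HepaRG cells for 48 hours at eight concentrations up to 100 uM, with 0.5% DMSO as vehicle. AFP expression was then quantified by qRT-PCR and analyzed for gain or loss relative to DMSO.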

BCL2L11 (gene 10018) = assay: LTEA_HepaRG_BCL2L11: Life Technologies and Expression Analysis (LTEA) Assay for Bcl-2 (BCL2L11) gene using HepaRG (AID 2283473)
Procedure, shortened: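 Differentiated human HepaRG cells were exposed 48 h in serum-free induction medium to eight half-log concentrations up to 100 uM in 0.5% DMSO, in duplicate. BCL2L11 mRNA was quantified by TaqMan qRT-PCR, normalized to ACTB, GAPDH and POLR2A; induction or repression fitted versus DMSO.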

[6] = read-out: Apolipoprotein A-V (APOA5) gene, APOA5 (gene 116519); assay: LTEA_HepaRG_APOA5: Life Technologies and Expression Analysis (LTEA) Assay for Apolipoprotein A-V (APOA5) gene using HepaRG (AID 2283474)
Procedure, shortened: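 Differentiated HepaRG cells in serum-free induction medium, exposed 48 h in duplicate to eight half-log concentrations topping at 100 uM (0.5% DMSO). APOA5 mRNA by Fluidigm TaqMan qRT-PCR, normalized to ACTB, GAPDH and POLR2A; bidirectional fit versus DMSO.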

[7] = read-out: Apoptosis regulator Bcl-2 (Homo sapiens) (UniProt P10415); assay: LTEA_HepaRG_BCL2: Life Technologies and Expression Analysis (LTEA) Assay for Bcl-2 gene using HepaRG (AID 2283475)
Procedure, shortened: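 Plated human HepaRG cells are exposed to test chemicals for 48 h across eight concentrations from 100 uM downward in half-log steps (0.5% DMSO). BCL2 expression is then measured by qRT-PCR with housekeeping normalisation and fitted bidirectionally against vehicle.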

[8] = read-out: Bcl-2 (BID) gene, BID (gene 637); assay: LTEA_HepaRG_BID: Life Technologies and Expression Analysis (LTEA) Assay for Bcl-2 (BID) gene using HepaRG (AID 2283476)
Procedure, shortened: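 Cells are plated, cultured 48 h, switched to serum-free induction medium, then dosed 48 h (100 uM top, half-log steps, 0.5% DMSO). RNA is isolated and BID expression read by qRT-PCR.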

Caspase-3 (Homo sapiens) = Caspase-3 (Homo sapiens) (UniProt P42574); assay: LTEA_HepaRG_CASP3: Life Technologies and Expression Analysis (LTEA) Assay for cysteine-aspartic acid protease (CASP3) using HepaRG (AID 2283477)
Procedure, shortened: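 Differentiated HepaRG cells, plated 48 h, were treated in duplicate in serum-free induction medium for 48 h with eight half-log concentrations up to 100 uM in 0.5% DMSO. CASP3 mRNA measured by qRT-PCR, normalized to ACTB, GAPDH, POLR2A.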

[9] = read-out: Cytochrome P450 (CYP24A1), CYP24A1 (gene 1591); assay: LTEA_HepaRG_CYP24A1: Life Technologies and Expression Analysis (LTEA) Assay for Cytochrome P450 (CYP24A1) using HepaRG (AID 2283478)
Procedure, shortened: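 HepaRG cells plated 48 h, then exposed in duplicate in serum-free induction medium for 48 h to 8-point half-log series from 100 uM in 0.5% DMSO. CYP24A1 mRNA by Fluidigm qRT-PCR, normalized to ACTB, GAPDH, POLR2A; bidirectional fit versus DMSO.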

[10] = read-out: Cytochrome P450 (CYP1A2), CYP1A2 (gene 1544); assay: LTEA_HepaRG_CYP1A2: Life Technologies and Expression Analysis (LTEA) Assay for Cytochrome P450 (CYP1A2) using HepaRG (AID 2283479)
Procedure, shortened: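 Differentiated human HepaRG cells in serum-free induction medium exposed 48 hours in duplicate to 8 half-log concentrations from 100 uM, 0.5% DMSO. CYP1A2 mRNA quantified by qRT-PCR, normalized to ACTB, GAPDH and POLR2A; bidirectional fitting versus DMSO.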

[11] = read-out: cysteine-aspartic acid protease (CASP8), CASP8 (gene 841); assay: LTEA_HepaRG_CASP8: Life Technologies and Expression Analysis (LTEA) Assay for cysteine-aspartic acid protease (CASP8) using HepaRG (AID 2283480)
Procedure, shortened: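 qRT-PCR readout of CASP8 mRNA, normalized to three housekeeping genes, after 48 h chemical exposure of HepaRG cells; 8-point half-log series, top 100 uM, 0.5% DMSO vehicle. Bidirectional curve fitting against DMSO baseline.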

[12] = read-out: Cytochrome P450 (CYP2B6), CYP2B6 (gene 1555); assay: LTEA_HepaRG_CYP2B6: Life Technologies and Expression Analysis (LTEA) Assay for Cytochrome P450 (CYP2B6) using HepaRG (AID 2283481)
Procedure, shortened: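 Differentiated human HepaRG cells in serum-free induction medium, dosed in duplicate for 48 h over 8 half-log concentrations topping at 100 uM (0.5% DMSO). CYP2B6 mRNA measured by TaqMan qRT-PCR, normalized to ACTB, GAPDH, POLR2A; bidirectional fit versus DMSO.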

[13] = read-out: Cytochrome P450 2C19 (Homo sapiens) (UniProt P33261); assay: LTEA_HepaRG_CYP2C19: Life Technologies and Expression Analysis (LTEA) Assay for CYP2C19 using HepaRG (AID 2283482)
Procedure, shortened: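 Differentiated HepaRG cells in serum-free induction medium exposed 48 h in duplicate, 8 concentrations from 100 uM by half-log steps in 0.5% DMSO. CYP2C19 mRNA measured by TaqMan qRT-PCR, normalized to ACTB, GAPDH, POLR2A. Bidirectional fit versus DMSO.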

CYP2C8 (gene 1558) = assay: LTEA_HepaRG_CYP2C8: Life Technologies and Expression Analysis (LTEA) Assay for CYP2C8 using HepaRG (AID 2283483)
Procedure, shortened: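 HepaRG (human liver line), 48 h chemical exposure, 8-pt half-log series from 100 uM, 0.5% DMSO vehicle. Readout: CYP2C8 transcript by qRT-PCR, housekeeping-normalized. Bidirectional fit vs DMSO baseline.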

CYP2C9 (gene 1559) = assay: LTEA_HepaRG_CYP2C9: Life Technologies and Expression Analysis (LTEA) Assay for CYP2C9 using HepaRG (AID 2283484)
Procedure, shortened: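 HepaRG, 48 h dosing, 8-pt half-log series, top 100 uM, 0.5% DMSO vehicle. Read-out: CYP2C9 transcript by TaqMan qRT-PCR, housekeeping-normalized (ACTB/GAPDH/POLR2A). Gain or loss fitted vs DMSO baseline.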

CYP2E1 (gene 1571) = assay: LTEA_HepaRG_CYP2E1: Life Technologies and Expression Analysis (LTEA) Assay for CYP2E1 using HepaRG (AID 2283485)
Procedure, shortened: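 Readout is qRT-PCR of CYP2E1 mRNA, normalized to three housekeeping genes and fitted bidirectionally against 0.5% DMSO. HepaRG cells were dosed 48 h at eight concentrations, highest 100 uM with half-log dilutions.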

CYP4A11 (gene 1579) = assay: LTEA_HepaRG_CYP4A11: Life Technologies and Expression Analysis (LTEA) Assay for CYP4A11 using HepaRG (AID 2283486)
Procedure, shortened: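 Differentiated HepaRG cells, 48 h after plating, exposed in duplicate for 48 h to 8 half-log concentrations up to 100 uM in 0.5% DMSO in serum-free induction medium. CYP4A11 mRNA measured by TaqMan qRT-PCR, normalized to ACTB, GAPDH and POLR2A.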

Measured: AC50

Chain of Apoptosis regulator Bcl-2 (Homo sapiens) (P10415 whole entry, looked up): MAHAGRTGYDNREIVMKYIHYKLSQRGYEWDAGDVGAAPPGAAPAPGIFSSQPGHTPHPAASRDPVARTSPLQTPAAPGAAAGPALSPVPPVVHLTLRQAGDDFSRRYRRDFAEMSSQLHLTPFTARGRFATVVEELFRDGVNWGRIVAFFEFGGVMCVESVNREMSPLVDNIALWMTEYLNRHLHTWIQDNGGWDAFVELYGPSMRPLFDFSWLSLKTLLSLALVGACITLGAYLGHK
Chain of Caspase-3 (Homo sapiens) (P42574 whole entry, looked up): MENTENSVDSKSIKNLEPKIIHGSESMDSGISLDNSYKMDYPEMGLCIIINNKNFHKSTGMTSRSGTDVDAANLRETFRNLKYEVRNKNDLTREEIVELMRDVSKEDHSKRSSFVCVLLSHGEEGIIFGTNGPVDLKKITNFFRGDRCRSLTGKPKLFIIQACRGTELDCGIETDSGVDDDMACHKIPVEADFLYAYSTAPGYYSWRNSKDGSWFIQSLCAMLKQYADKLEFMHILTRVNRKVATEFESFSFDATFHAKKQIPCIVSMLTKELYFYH
Chain of Cytochrome P450 2C19 (Homo sapiens) (P33261 whole entry, looked up): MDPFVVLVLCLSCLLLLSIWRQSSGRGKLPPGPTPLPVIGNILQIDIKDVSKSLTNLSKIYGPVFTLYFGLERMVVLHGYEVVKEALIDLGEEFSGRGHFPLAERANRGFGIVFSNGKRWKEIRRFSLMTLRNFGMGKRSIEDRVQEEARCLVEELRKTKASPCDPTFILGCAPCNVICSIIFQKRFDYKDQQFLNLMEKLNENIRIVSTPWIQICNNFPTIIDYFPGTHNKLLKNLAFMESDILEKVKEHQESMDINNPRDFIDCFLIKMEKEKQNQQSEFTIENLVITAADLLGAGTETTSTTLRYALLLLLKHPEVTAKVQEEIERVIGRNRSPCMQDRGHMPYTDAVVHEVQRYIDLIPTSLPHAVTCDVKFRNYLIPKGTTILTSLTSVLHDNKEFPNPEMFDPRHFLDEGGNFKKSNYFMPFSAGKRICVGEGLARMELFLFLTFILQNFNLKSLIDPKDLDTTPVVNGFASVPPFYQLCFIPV

CCOC(=O)CCC(=O)OCC
active: [4] 79.3 µM | [11] 87.3 µM | [12] 19.3 µM
inactive: all other assays above

CCNc1cccc(C)c1
inactive: all assays above

COCCOCCOC
active: [1] 9.92 µM | [2] 1.39 µM | [4] 2.17 µM | [5] 0.517 µM | [7] 0.723 µM | [8] 1.05 µM | Caspase-3 (Homo sapiens) 0.423 µM | [9] 0.388 µM | [10] 0.95 µM | [11] 1.57 µM | CYP2C8 (gene 1558) 0.712 µM
inactive: [3] | BCL2L11 (gene 10018) | [6] | [13] | CYP2C9 (gene 1559) | CYP2E1 (gene 1571) | CYP4A11 (gene 1579)
